# Screen size: about 360,000 compounds; about 25,000 (6.9%) were called active. About 9% were inconclusive and are not listed. This is one part of a sample in which actives are shown more often than they occur. Values without a mark were called inactive. Calls come from the whole dose curve; as a rule, active = well fitted inhibition curve with a large enough effect; inconclusive = small, poorly fitted or top-dose-only effect; inactive = flat fitted curve, though single readings scatter.
# Target: Luciferin 4-monooxygenase (Photinus pyralis) (UniProt P08659)
# Assay: qHTS profiling assay for firefly luciferase inhibitor/activator using purifed enzyme and Km concentrations of substrates (counterscreen for miR-21 project); note: nearly all actives have a fitted effect of over 55% in size;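 for activity change, negative = inhibition: plate controls were vehicle for no effect and reference inhibitor for full effect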
# Details: purified FLuc, luminescence inhibition; series mostly up to 57.5 µM; activity change, negative = inhibition: at the top concentration
# Excerpt: MLPCN Grant: 1 R21 NS059478-01 (miR-21 grant) Assay Provider: NCGC NCGC Assay Overview: Firefly (Photinus pyralis) luciferase is one of the most commonly used transcriptional reporters for a number of reasons. It is considered one of the more dynamically responsive reporters -that is, responsive to changes in reporter transcription - as it requires no post-translational modifications and is enzymatically active directly after protein synthesis (Wood, 1998). Additionally, the half-life of the luciferase protein is short relative to other reporter-gene products (Wood, 1995). Whereas reporters with long half-lives potentially allow for increased signal due to accumulation of reporter-gene product, once accumulated in the cell, dynamic changes in reporter-gene expression may be difficult to detect(Fan and Wood, 2007; Almond et al., 2004). It has been shown that wild-type P. pyralis luciferase has a half-life of approximately […] hours in mammalian cells (Thompson et al., 1991). Firefly luciferase reporter-gene assays are also generally considered one of the most sensitive assay types (Wood, 1995; Wood, 1998). Although light produced in a bioluminescence reaction is of lower intensity than that produced during fluorescence emission, this is offset by little to no background light inherent to luminescent assays. Thus the luciferase reporter can be expressed at much lower levels than fluorescent proteins while still providing robust signal. # However, it was initially observed, in 1991, by Thompson et al., that compounds that resemble the substrates of firefly luciferase (FLuc) can act as competitive inhibitors of the enzyme, and that these compounds, upon interaction with luciferase in the cell, can actually stabilize the protein and increase its half-life. Accumulated intracellular FLuc protein can be measured as an increase in luminescence signal, upon addition of detection reagents (which contain high concentrations of FLuc substrates) commonly used in high-throughput screening. In cell-based reporter gene assays that use FLuc as the reporter gene to quantitate the potential influence of a given compound against the target biology, this apparent increase in luminescence can mistakenly be interpreted as identification of a compound that is active against the target of interest. This is the case for the miR-21 FLuc reporter gene assay used to identify inhibitors of the miR-21 pathway (PubChem AID 2289) - compounds of interest will inhibit miR-21 biogenesis/expression or activity, and are identified by causing an increase in luminescence, due to increased FLuc translation. However, FLuc inhibitory compounds that stabilize the FLuc protein will give an identical read-out, making it difficult to distinguish compounds that are active against the target from those active against FLuc. Previous profiling work to determine the prevalence of compounds that affect FLuc enzymatic activity (PubChem AID 411) identified that ~3% of the MLSMR library (then at ~72K) inhibited FLuc. […] Since the MLSMR had grown to ~350K compounds, and since it was expected that a significant percentage of compounds found active in the miR-21 FLuc assay would be FLuc inhibitors, the library was screened for activity against FLuc using a biochemical assay of purified FLuc and KM concentrations of FLuc substrates (D-luciferin and ATP).
# NCGC Assay Protocol Summary: Reagents: 50mM Tris acetate, pH 7.5; 10mM Mg acetate; 10uM D-luciferin (Sigma #L9504); 10uM ATP; 0.01% Tween-20; 0.05% BSA; 10nM P. pyralis luciferase (Sigma #L9506) Control compounds used were two known firefly luciferase inhibitors (compounds (2) and (5) in Auld et al., 2010), and DMSO. […]
# Chain of Luciferin 4-monooxygenase (Photinus pyralis) (P08659 whole entry, looked up): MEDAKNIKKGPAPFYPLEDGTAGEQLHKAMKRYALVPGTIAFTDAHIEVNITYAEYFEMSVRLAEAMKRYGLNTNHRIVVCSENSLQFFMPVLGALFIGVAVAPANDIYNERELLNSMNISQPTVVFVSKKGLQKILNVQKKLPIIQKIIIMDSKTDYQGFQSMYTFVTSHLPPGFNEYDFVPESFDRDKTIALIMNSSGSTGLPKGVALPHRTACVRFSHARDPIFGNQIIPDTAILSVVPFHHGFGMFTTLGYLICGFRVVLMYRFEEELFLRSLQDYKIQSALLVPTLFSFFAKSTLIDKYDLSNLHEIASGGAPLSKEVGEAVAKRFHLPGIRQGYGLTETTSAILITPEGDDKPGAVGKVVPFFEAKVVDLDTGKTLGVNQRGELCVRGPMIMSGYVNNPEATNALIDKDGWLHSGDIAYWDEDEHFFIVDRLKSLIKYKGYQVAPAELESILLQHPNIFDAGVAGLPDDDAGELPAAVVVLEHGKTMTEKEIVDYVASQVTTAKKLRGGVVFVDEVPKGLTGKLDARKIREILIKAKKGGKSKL
Compound,"activity change, negative = inhibition",Potency
CN1CCN(C2(CNC(=O)COc3ccc(C(C)(C)C)cc3)CCCCC2)CC1,-0.665%,–
Cc1cccc(-n2c(Cc3cc(=O)[nH]c(=O)[nH]3)nnc2SC(C)C)c1,-0.177%,–
CCCCc1nnc(NC(=O)CSc2nc(N)cc(=O)[nH]2)s1,-14.7%,–
CC(C#N)(NC(=O)CN1CCN(S(=O)(=O)c2cc(C(F)(F)F)ccc2Cl)CC1)C1CC1 (configuration not stated),0.354%,–
Cc1sc2ncnc(N3CCC(C(=O)NNC(=O)c4ccc(F)cc4)CC3)c2c1C,0.937%,–
COc1cc(NC(=O)CCn2nc(C)cc2C)cc(OC)c1OC,-2.4%,–
COc1cccc(/C=N/Nc2cc(C)nc(-c3ccccc3O)n2)c1O,–,7.57 µM (active)
O=Cc1ccc(OCc2cn3ccccc3n2)cc1,–,12 µM (active)
Cc1ccccc1-n1nc(C)c2c1N=C1C(Cl)=CC(Cl)=CN1C2c1ccc(C(=O)O)cc1 (configuration not stated),-8.87%,–
Cc1cc(C)n(C(=O)c2ccc(S(=O)(=O)N3CCCC3)cc2)n1,-0.0836%,–
CCOc1ccc(CNC(=O)c2ccc3nc(CC)c(CC)nc3c2)cc1OC,2.17%,–
COc1ccc(C2CC(=O)Nc3c2c(=O)nc2c(C)cccn32)cc1OC (configuration not stated),-2.04%,–
Cc1cccc(N(C(=O)Cc2cccs2)C(C(=O)NCc2ccco2)c2ccncc2)c1 (configuration not stated),-0.4%,–
CCOc1ccc(OCC(=O)Nc2c3c(nn2C(C)(C)C)CS(=O)(=O)C3)cc1,-17.5%,–
CCOc1ccc(NC(=O)Nc2ccc(N(C)C(C)=O)cc2)cc1,0.16%,–
Cc1cc(C)cc(OC(C)C(=O)Nc2nc3c(s2)CCCC3)c1 (configuration not stated),-9.73%,–
C=CCn1c(SCc2c(C(=O)OC)sc(N)c2C(=O)OC)nnc1-c1ccc(Cl)cc1,0.526%,–
Nc1ccccc1Sc1cc(Cl)nnc1Cl,4.42%,–
O=C(OCC(=O)N1CCN(C(=O)c2ccco2)CC1)c1ccc(Cl)c(Cl)c1,3.62%,–
CC(=O)c1ccc(-c2nnc(CCC(=O)N(C)Cc3cnc4ccccn34)o2)s1,-0.52%,–
Cc1nn(-c2ccccc2)c(-n2cccc2)c1C(=O)O,-0.636%,–
C=CCNC(=O)c1csc(-c2ccccc2)n1,-1.52%,–
CCC1C(=O)c2ccccc2N(C)C1=O (configuration not stated),3.54%,–

Compound,"activity change, negative = inhibition",Potency
CCN(CC)S(=O)(=O)c1ccc2[nH]c(=O)cc(C(=O)N(C)C3CCS(=O)(=O)C3)c2c1 (configuration not stated),3.37%,–
CCOC(=O)c1sc(NC(=O)C2CSC3(C)CCC(=O)N23)nc1C (configuration not stated),0.346%,–
CCC(=O)Nc1nc(C)c(C(=O)Nc2cccc(Cl)c2)s1,-11.7%,–
O=C(Nc1cccc(-n2cnnn2)c1)c1cccnc1,-1.84%,–
Cc1ccc2nc(-c3ccc(NC(=O)CN(C)S(=O)(=O)c4ccccc4)cc3)sc2c1,–,15.1 µM (active)
Nc1cccc(-c2cc(-c3ccccc3)nc(-c3cccc(N)c3)n2)c1,1.65%,–
Cc1cc(C(=O)Nc2cccc(C(F)(F)F)c2)c2c(C)nn(-c3cccc(F)c3)c2n1,-8.84%,–
O=C(Cc1cc(=O)[nH][nH]1)N/N=C/c1ccccc1[N+](=O)[O-],2.61%,–
COC(=O)c1sc2ncccc2c1-n1c(C)ccc1C,-2.23%,–
COc1ccc(C2CC(c3ccc(C)cc3)Nc3ncnn32)cc1 (configuration not stated),2.33%,–
C[C@@H](NC(=O)c1nc[nH]c1C(=O)N1CCN(C(=O)OC(C)(C)C)CC1)c1ccccc1,6.17%,–
O=C(Cn1ncc2c3ccccc3n(Cc3ccccc3)c2c1=O)NCCCN1CCOCC1,1.27%,–
COc1ccc(Nc2ncc(C(=O)Nc3cc(C)ccc3OC)c3ccccc23)cc1,7.13%,–
Cc1ccc(NC(=O)C(Cc2ccccc2)NS(=O)(=O)c2ccc3c(c2)oc(=O)n3C)cc1C (configuration not stated),0.393%,–
COc1ccc(C(=O)Cc2cnn(-c3ccccc3)c2)c(O)c1,–,3.38 µM (active)
CCN(CC)S(=O)(=O)c1ccc(N2CCOCC2)c(NC(=O)C2CSC3(C)CCC(=O)N23)c1 (configuration not stated),-0.501%,–
COc1ccc2oc(=O)c(C(=O)N3CCN(c4ccccc4F)CC3)cc2c1,-1.22%,–
COc1cccc(Nc2ncccc2C(=O)O)c1,–,19 µM (active)
COc1ccc(-c2nn(-c3ccccc3)cc2/C=N/Nc2ccccn2)cc1OC,–,10.7 µM (active)
CCC(C(=O)OCC(=O)Nc1ccc(C(=O)Nc2ccc(OC)cc2)cc1)c1ccccc1 (configuration not stated),-15.7%,–
CCN(CC)c1cc(NC2CCCCC2)c2c3c(onc13)-c1ccccc1C2=O,-3.88%,–
CCOC(=O)c1cc2c(=O)n3ccccc3nc2n(CCCOC)c1=NC(=O)C(C)(C)Oc1ccc(Cl)cc1,2.07%,–
Cn1cc(S(=O)(=O)N2CCCCCC2)cc1C(=O)N1CCN(c2ccc(F)cc2)CC1,-14.1%,–

Compound,"activity change, negative = inhibition",Potency
C=CCNc1cnn(-c2ccc(C)cc2)c(=O)c1Cl,–,15.1 µM (active)
Fc1ccc(Nc2nc(SCc3ccccc3Cl)nc3ccccc23)cc1,-16.5%,–
Nc1nnn(CC(=O)N/N=C/c2ccc(O)cc2)n1,-1.83%,–
COc1ccc(NC(=O)CSc2nc3ncccc3[nH]2)c(OC)c1,-0.297%,–
Cc1ccccc1CNC(=O)C(=O)NCC(c1cccs1)S(=O)(=O)c1cccs1 (configuration not stated),-9.18%,–
O=C(NCCCO)C(=O)Nc1c2c(nn1-c1ccccc1)CSC2,-8.71%,–
COc1ccc(CN(C)C(=O)CC(c2ccccc2)c2ccccc2)cc1,0.703%,–
CC(=O)NS(=O)(=O)c1ccc(NC(=O)/C=C/c2ccccc2Cl)cc1,–,12 µM (active)
CCCCN(C)c1nnc(NC(=O)Nc2ccc(Br)c(C)c2)s1,-7%,–
NC(=O)CSc1c[nH]c2ccccc12,-10.3%,–
CCCC(=O)Nc1ccc(NC(=O)c2sc3ccccc3c2Cl)cc1,-7.06%,–
COc1ccc(/C=C/c2noc(-c3ccccc3OC(C)=O)n2)cc1,–,15.1 µM (active)
Cc1ccc(-n2cc3ccc([N+](=O)[O-])cc3n2)cc1,–,0.953 µM (active)
CCc1ccc(CNC(=O)c2ccc(CS(=O)c3ccc(Br)cc3)o2)cc1 (configuration not stated),-16.3%,–
CCOC(=O)c1c(Cc2ccc(Cl)cc2)c[nH]c1C,–,19 µM (active)
COc1ccccc1C(=O)Oc1ccc(N2C(=O)CCC2=O)cc1,-18.3%,–
COc1ccc(C(=O)CCC(=O)Nc2cccnc2)c(OC)c1,-7.14%,–
Cc1nc(C(=O)Nc2ccc(Cl)cc2)sc1C1(C)CC(c2ccccc2)=NO1 (configuration not stated),-0.924%,–
Nc1ccc(C(=O)N2CCN(S(=O)(=O)c3ccc(Cl)cc3)CC2)cc1[N+](=O)[O-],-0.246%,–
O=C(Nc1ccc2oc(-c3ccccc3F)nc2c1)c1ccco1,–,6.01 µM (active)
Cc1cc2nc(C)n(CCCNC(=O)Nc3ccccc3)c2cc1C,1.77%,–

# Source: PubChem BioAssay AID588342 (National Center for Advancing Translational Sciences (NCATS), 2011)
